# Assay outcomes as filed in PubChem BioAssay.
# Compounds with a hit are over-represented: about 0.77% of the library has one in this group of screens.
# RE007 growth inh = qHTS Assay for Inhibitors of the HIV-1 protein Vpr. S. pombe RE007 Vpr strain, BacTiter-Glo ATP luminescence, 24 h. Potency, µM (highest dose often 92.2 µM), for inactives: at the top dose activity change, negative = less growth, actives largely listed as inhibitors. actives 0.21% (n = 360,000). AID 651644, 2012; active = well fitted falling curve with a large enough effect; inconclusive = small, poorly fitted or top-dose-only effect; inactive = no such curve, though single readings can be large or run the other way; also: potency is read from the fitted curve at half-maximal effect; % is scaled to controls: 0 for no effect and ±100 for the full control effect; nearly all actives have a fitted effect of over 50% in size
#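 Fission yeast RE007 carrying one integrated HIV-1 vpr copy, seeded at OD 0.01 in PMG+AL medium with 23 nL pinned compound. Grown 24 h at 30 degrees; viability read by BacTiter-Glo luminescence after 5 min.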
# NS1 inh = qHTS Assay for Inhibitors of Influenza NS1 Protein Function; Potency, µM (top dose mostly 46.1 µM), for the others: top-dose activity, positive = more growth; actives 0.4% (n = 270,000); AID 2326, 2010; calls by dose curve; also: potency is read from the fitted curve at half-maximal effect; actives are rising curves; nearly all actives have a fitted effect of over 50% in size
#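 Recovery from NS1-induced slow growth read by OD600 in budding yeast switched to galactose assay medium (pH 6.0, -URA) at 1:100 dilution. Compound 23 nl per well; the matching strain lacking NS1 serves as control.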
# Tb PYK inh = qHTS of Trypanosoma Brucei Inhibitors; actives 0.12% (n = 410,000); Potency, µM (doses to about 76.8 µM), for the others: at the highest dose activity, negative = inhibition, actives largely listed as inhibitors; TbPYK enzyme, Kinase-Glo Plus ATP luminescence, 45 min; pyruvate kinase (Trypanosoma brucei), Q57TT1; also: potency is read from the fitted curve at half-maximal effect; % is scaled to controls: 0 for no effect and ±100 for the full control effect; nearly all actives have a fitted effect of over 50% in size
#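 T. brucei PYK with substrate was exposed to pin-transferred compounds across a concentration series, then started with 130 uM ADP (final). After 45 min at room temperature, Kinase-Glo Plus luminescence was read, normalized and curve-fitted.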
# LmPK inh = qHTS Assay for Inhibitors of Leishmania Mexicana Pyruvate Kinase (LmPK) | Q27686 | purified LmPK, Kinase-Glo ATP luminescence, 1 h | Potency, µM (top dose mostly 57.5 µM), without a hit: at the highest dose activity change, negative = inhibition, hits mostly inhibitors | actives 0.37% (n = 290,000); also: potency is read from the fitted curve at half-maximal effect; % is scaled to controls: 0 for no effect and ±100 for the full control effect
# Target sequence (Q27686 whole entry, looked up): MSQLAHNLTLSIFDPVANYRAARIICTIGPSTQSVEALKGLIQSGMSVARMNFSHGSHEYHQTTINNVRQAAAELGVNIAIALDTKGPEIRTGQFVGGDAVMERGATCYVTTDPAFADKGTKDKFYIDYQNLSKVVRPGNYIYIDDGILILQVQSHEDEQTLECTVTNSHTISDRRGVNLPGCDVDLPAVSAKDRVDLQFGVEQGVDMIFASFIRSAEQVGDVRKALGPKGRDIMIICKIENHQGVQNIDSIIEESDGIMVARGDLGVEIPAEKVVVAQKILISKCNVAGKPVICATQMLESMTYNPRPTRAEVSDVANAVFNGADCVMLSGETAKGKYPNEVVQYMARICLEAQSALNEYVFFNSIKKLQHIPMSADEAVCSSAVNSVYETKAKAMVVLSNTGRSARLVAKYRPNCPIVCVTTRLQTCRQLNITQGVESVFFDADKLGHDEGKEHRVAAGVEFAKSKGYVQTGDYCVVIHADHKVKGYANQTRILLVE
#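 ATP generated from ADP (0.1 mM) and PEP (0.5 mM) by 0.1 nM LmPK over 1 h at room temperature (pH 7.2 imidazole buffer) was detected by coupled luciferase luminescence. Values were normalized to uninhibited and no-enzyme wells.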
# Flu NS1 inh = Assay for Inhibitors of Influenza NS1 Protein Function: Hit Validation; activity change, negative = inhibition, % at 32.9 µM; AID 492980, 2010; influenza NS1 function cell assay, 15-point titration; 1,400 tested, under 10 active; shares compounds with NS1 inh; calls by dose curve; also: 0% is about no effect
# PR8 titer = Assay for Inhibitors of Influenza NS1 Protein Function: Influenza virus replication assay in MDCK cells infected with virus A/PR/8/34 | shares compounds with NS1 inh | MDCK infected influenza A/PR/8/34, virus titer TCID50; hits give low values | virus titer (log TCID50), log10 TCID50 at 5 µM | actives 30% (n = 95); call rule not given here
# The depositor's hits bear a star; ? = inconclusive; / = no result given; [ ] = dose if it differs, or a comment. Unless noted, calls follow the shape of the dose curve; as a rule, active = well fitted curve in the direction sought with a large enough effect; inconclusive = small, poorly fitted or top-dose-only effect, or another doubt; inactive = no such curve, though single readings can be large; an effect the other way counts as inactive or inconclusive.
SMILES,RE007 growth inh,NS1 inh,Tb PYK inh,LmPK inh,Flu NS1 inh,others
CCN(CC)CCNC(=O)c1ccc2c(=O)n3nc(Nc4ccccc4)sc3nc2c1,/,/,-4%,/,/,
O=C(NCCc1ccc(Cl)cc1)C(=O)NCC(c1ccco1)S(=O)(=O)c1ccc(Cl)cc1 (stereo not drawn),/,/,-2%,/,/,
Cc1occc1-c1nnc(SCC(=O)c2ccc(F)cc2)n1Cc1ccco1,-4%,-2%,-18%,1%,/,
Cc1ccc(-c2cc(N)n(Cc3ccc(Cl)cc3)n2)cc1,-20%,5µM*,-15%,1%,1,
O=C(/C=C/c1ccc(Cl)cc1Cl)NC(=S)Nc1ccc(CN2CCOCC2)cc1,2%,?,4%,-3%,25,
COc1ccc(N2CSC3=C(C#N)C(c4cccs4)CC(=O)N3C2)cc1 (stereo not drawn),-15%,-32%,-5%,12%,/,
Cc1ccc(-c2nc(CCNC(=O)C(=O)Nc3ccc(F)cc3F)cs2)cc1,/,/,-5%,/,/,
C/C(=N\NC(=O)c1ccc(O)cc1)c1ccc2c(c1)OCCO2,8%,/,-2%,/,/,
Cc1ccc(NS(=O)(=O)c2c(C)nc3sccn3c2=O)c(Cl)c1,/,/,3%,/,/,
COc1cc(/C=C2\SC(=S)N(Nc3ncc(C(F)(F)F)cc3Cl)C2=O)ccc1O,?,4µM*,-26%,-3%,17,
CC(C)C[C@H](NC(=O)c1nc[nH]c1C(=O)NCc1ccc(CNC(=O)OC(C)(C)C)cc1)C(=O)OC(C)(C)C,7%,8.9µM*,-9%,0%,2,
COc1ccc(N2C(N)=C(C#N)C(c3cccnc3)C3=C2CC(C)(C)CC3=O)cc1 (stereo not drawn),4%,?,-13%,-1%,-14,
CSc1ncnc2c1ncn2CC(=O)[C@H]1CC[C@H]2[C@H]3CCC4=CC(=O)CC[C@@]4(C)[C@@H]3CC[C@@]12C,/,5%,/,/,/,
O=C(Nc1nc(-c2ccccc2)cs1)C1CCCN(S(=O)(=O)c2ccccc2)C1 (stereo not drawn),-2%,11µM*,-1%,5%,8,
CCOc1ccc2c(c1)C(c1ccccc1)=NNC(c1ccccc1)=N2,-2%,11µM*,0%,-2%,-13,
CCOC(=O)c1cc(-c2ccccc2)sc1NC(=O)CN1C(=O)NC(CC)(c2ccc(F)cc2)C1=O (stereo not drawn),11%,11µM*,0%,0%,-24,
Cc1ccc2c(C)nc(/N=C(\N)NC(=O)N3c4ccccc4Sc4ccccc43)nc2c1,-3%,?,-2%,7%,2,
O=S(=O)(c1ccc(NC(=S)NCCC(c2ccccc2)c2ccccc2)cc1)N1CCOCC1,12%,14µM*,2%,2%,15,
O=C1CN(C(=O)COC(=O)c2ccc(N3CCCCCC3)c([N+](=O)[O-])c2)c2ccccc2N1,5%,10µM*,-2%,3%,21,
O=C(c1cccc(F)c1)N1CCc2ccccc2C1,-7%,?,0%,1%,-26,
Cc1onc(-c2ccccc2)c1C(=O)Nc1cccnc1,3%,6.3µM*,-8%,-2%,2,
Cc1ccc(NC(=O)C(=O)NCC(c2cccnc2)N2CCN(c3ccccc3F)CC2)cc1Cl (stereo not drawn),/,/,-1%,/,/,
COc1cc(C=C(c2nc3ccccc3s2)c2nc3ccccc3s2)ccc1O,-20%,10%,-3%,0%,/,
CCOc1ccc(-n2c(=O)c3sc4ccccc4c3n(Cc3ccc(F)cc3)c2=O)cc1,/,/,0%,/,/,
Cc1ccc(C23CC4CC(CC(C(=O)N5CCN(C)CC5)(C4)C2)C3)cc1,-10%,-4%,-2%,1%,/,
SMILES,RE007 growth inh,NS1 inh,Tb PYK inh,LmPK inh,Flu NS1 inh,others
Oc1ccc(/C=N/N=C(c2ccccc2)c2ccccc2)c(O)c1O,?,-4%,?,2%,/,
CC1(C)[C@@H]2CC[C@]1(CC(=O)O)[C@H](Cl)C2,/,-4%,/,/,/,
CCN(c1ccccc1)c1ncnc2c1cnn2-c1ccc(C)cc1C,/,/,-1%,/,/,
C[C@H](NC(=O)c1nc[nH]c1C(=O)N[C@@H](Cc1ccccc1)C(=O)OCc1ccccc1)C(=O)OC(C)(C)C,10%,10µM*,-1%,0%,-25,
Cc1ccc(CCN2CC(C(=O)NC3CCCC3)CC2=O)cc1 (stereo not drawn),-3%,?,4%,3%,-17,
Cc1ccc(S(=O)(=O)N2CCCCC2)cc1C(=O)N(C)CC(=O)Nc1ccc(Cl)c(C(F)(F)F)c1,0%,10µM*,1%,-1%,-14,
COc1cc2c(cc1OC)/C(=C/C(=O)N1CCOCC1)NC(C)(C)C2,-2%,?,6%,-3%,1,
Cc1cccc(NC(=O)Cn2c(=O)n(CCc3c[nH]c4ccccc34)c(=O)c3cccnc32)c1,/,4µM*,/,1%,-4,
Cc1sc2nc(CN(Cc3cccs3)C(=O)NC3CCCCC3)[nH]c(=O)c2c1C,-7%,0.45µM*,2%,0%,?,
CC(O)/C=C/c1cccc[n+]1C (stereo not drawn),-11%,13µM*,-3%,7%,-7,
Cc1cc(C(=O)Cn2nnc(-c3ccc(Cl)cc3)n2)c(C)n1CC1CCCO1 (stereo not drawn),5%,7.9µM*,14%,11%,-38,
Cc1cc(=O)[nH]c(N/N=C/c2c(O)n(-c3ccccc3)c(=O)c3ccccc23)n1,/,10µM*,6%,-4%,-2,
NC(=S)N/N=C/c1ccccc1OCCSc1ccc(Cl)cc1,8%,10µM*,-7%,4%,?,
O=C1C(c2ccncc2)=C(O)c2ccccc21,?,0.25µM*,-5%,?,-3,
COc1ccc(NC(=O)C(Cl)=C(Cl)Cl)cn1,0%,/,3%,4%,/,
Cc1ccnc(NC(=O)c2cccc(NC(=O)CC3SC(N4CCCCC4)=NC3=O)c2)c1 (stereo not drawn),-18%,/,1%,/,/,
CCOc1cc(C(C#N)N2CCOCC2)ccc1OC (stereo not drawn),1%,-2%,3%,0%,/,
C[N+]1(C)[C@@H]2CC[C@H]1CC(OC(=O)C(c1ccccc1)c1ccccc1)C2 (stereo partly drawn),-5%,-1%,-16%,1%,/,
C[C@H](NC(=O)c1nc[nH]c1C(=O)N[C@@H](Cc1ccccc1)C(=O)OCc1ccccc1)C(=O)OCc1ccccc1,0%,7.9µM*,4%,-5%,17,
Cc1cc2cc(CN(Cc3ccc4c(c3)OCO4)C(=O)c3ccco3)c(=O)[nH]c2cc1C,16%,?,-2%,3%,11,
CCOc1ccccc1NC(=O)CSc1ncc2c(n1)-c1ccccc1N(CC)S2(=O)=O,/,/,4%,/,/,
NC(=S)NNC(=O)c1cccc(Cl)c1,9%,3.2µM*,4%,-3%,7,
CCN(CC)S(=O)(=O)c1ccc2c(c1)N(CC(=O)Nc1ccc(F)cc1F)C(=O)C1CCCN21 (stereo not drawn),/,/,-6%,/,/,
CCOC(=O)N1CCC(NC(=O)c2ccc3c(c2)sc2nc(-c4cccc(OC)c4)cn23)CC1,/,?,/,0%,/,
CC(=O)SC[C@@H](C)C(=O)N1CCC[C@H]1C(=O)N[C@@H](Cc1ccccc1)C(=O)O,/,/,-4%,/,/,
